Results as given in PubChem BioAssay AID1458 (National Center for Advancing Translational Sciences (NCATS), 2008).
About 5,900 (2.8%) of roughly 210,000 compounds were called active. A call without a number means that no potency is given here. Inconclusive results (about 5%) are left out. Calls come from the whole dose curve; as a rule, active = well fitted activation curve with a large enough effect; inconclusive = small, poorly fitted or top-dose-only effect; inactive = no such curve, though single readings can be large or run the other way. The sample as a whole holds a higher share of actives than the screen did.

Test: qHTS Assay for Enhancers of SMN2 Splice Variant Expression; note: nearly all actives have a fitted effect of over 55% in size
Details: HEK293 SMN2-luciferase splicing reporter, luminescence, 30-36 h; series mostly up to 46.1 µM
Method in brief: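 qHTS luciferase splicing reporter: luminescence rises when SMN2 exon 7 is included in transfected HEK293 cells. Compound exposure lasted 30-36 h at 37C, with 4.5 mM final sodium butyrate as control, followed by a ONE-Glo read.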
Potency is the fitted concentration of half-maximal effect.

Structure (SMILES)	Potency	activity change, positive = activation
Oc1ccccc1-c1nc2ccc(Cl)cn2c1Nc1ccc2c(c1)OCCO2	inactive	
O=C(Nc1cccc(NC(=O)c2ccco2)c1)c1cnccn1	inactive	
Cc1ccc(C(=O)COc2cccc(NC(=O)c3ccco3)c2)cc1	inactive	
O=C(CCn1c(=O)c2sccc2n(Cc2ccc(F)cc2)c1=O)NCc1ccc2c(c1)OCO2	inactive	
Cc1cccc(-c2noc(-c3ccc(F)cc3)n2)c1	11.2 µM (active)	
Cc1cccc(/C(N)=N/OC(=O)c2ccccc2Cl)c1	11.2 µM (active)	
Fc1ccc(CSc2nnc(-c3cc4c(s3)-c3ccccc3CC4)o2)cc1	inactive	
COc1ccccc1CNC(=O)CCCCn1c(=O)c2ccccc2n(CC(=O)Nc2cc(Cl)ccc2C)c1=O	inactive	
O=C(c1ccc2c(c1)N(Cc1ccccc1F)C(=O)c1ccccc1S2(=O)=O)N1CCOCC1	inactive	
COc1ccc(N2CCN(C(=O)CSc3nc4cc(OC)c(OC)cc4cc3C#N)CC2)cc1	inactive	
COc1cc(SC)ccc1C(=O)Nc1nc(C)cs1	inactive	
O=C(CS(=O)(=O)Cc1ccccc1)NCC1CCCO1 (stereo not drawn)	inactive	
CCOC(=O)C1CCN(C(=O)CSc2c3c(nc4ccc(Cl)cc24)CCCC3)CC1	inactive	
CSc1ccc(/C=N/NC(=O)c2cccc(Cl)c2)cc1	10 µM (active)	
COc1ccc2c(c1)C(c1cccs1)=NNC(c1cccnc1)=N2	inactive	
CC(C)CC(=O)N/C(N)=N/c1nc2ccccc2s1	11.2 µM (active)	
CC(C)C(=O)Nc1cccc(C(=O)Nc2ccc3c(c2)OCO3)c1	15.8 µM (active)	
COc1ccc(NC(=O)CNC(=O)Cn2ccc3ccccc3c2=O)c(OC)c1	inactive	
c1ccc(CN=C2Nc3ccccc3CS2)nc1	12.6 µM (active)	
CCC(=O)Nc1cccc(NC(=O)c2cccnc2)c1	inactive	
Cc1cccn2c(=O)c3cc(C(=O)NC(C)c4ccccc4)c(=N)n(CCCO)c3nc12 (stereo not drawn)	inactive	
Cc1ccnc(NC(=O)c2ccc(NC(=O)c3ccco3)cc2)c1	10 µM (active)	
CCN(CC)S(=O)(=O)c1ccc2c(c1)N(CC(=O)NCc1ccccc1)C(=O)CS2	inactive	
COc1ccc(C(=O)CSc2nnc(COc3ccccc3)n2Cc2ccco2)cc1	inactive	
CCOC(=O)c1c(NC(=O)Cc2coc3ccc(CC)cc23)sc2c1CCC2	inactive	
COc1cccc(C(=O)NC2=NC(c3ccc(N(C)C)cc3)CC(=O)N2)c1 (stereo not drawn)	inactive	

Structure (SMILES)	Potency	activity change, positive = activation
COc1ccccc1CC(=O)Nc1ccc(F)cc1F	inactive	
CCc1nc2c(cnn2-c2ccc(C)cc2)c(=O)n1-c1ccc(C)cc1	inactive	
C/C=C(\C)C(=O)O[C@H]1CC(C)=C2C(=O)C=C(C)C2[C@@H]2OC(=O)[C@@](C)(OC(=O)C=C(C)C)C21 (stereo partly drawn)	inactive	
COc1cccc(C(=O)Nc2ccc(NC(=O)c3ccco3)cn2)c1	inactive	
Cn1c(NC(=O)c2ccc3c(c2)OCO3)cc(=O)n(C)c1=O	inactive	
CCNC(=O)CC1C(=O)N(c2ccc(F)cc2)C(=O)N1Cc1ccc(C)cc1 (stereo not drawn)	inactive	
Cc1cccc(C(=O)O)c1	inactive	
COc1ccc(C(=O)Nc2onc3c2CCCC3)cc1	0.794 µM (active)	
CCc1ccc(-c2nnn(Cc3nc4ccccc4s3)n2)cc1	inactive	
COc1ccccc1N=Cc1c(O)c2ccccc2oc1=O	inactive	
COc1ccc(-n2ncc3c(N4CCc5ccccc54)ncnc32)cc1	5.62 µM (active)	
COc1ccc(-c2noc(COc3ccc(Cl)c(C)c3)n2)cc1	inactive	
Cc1ccc(Cl)cc1NC(=O)CCS(=O)(=O)c1ccc(Br)s1	inactive	
CCOc1ncccc1C(=O)OCc1cn2cc(Cl)ccc2n1	inactive	
CCN(CCCNC(=O)c1cc(Nc2ccc(OC)cc2)nc2ccccc12)c1cccc(C)c1	inactive	
O=C(c1cccc(C(=O)N2CCc3ccccc32)n1)N1CCc2ccccc21	inactive	
O=C(Nc1ccc(S(=O)(=O)N2CCCCC2)cc1)c1cnccn1	inactive	
CC(=O)C1C(c2ccc(Cl)cc2)NC(=O)NC1(O)C(F)(F)F (stereo not drawn)	inactive	
O=C(Cc1ccc(Cl)cc1)Nc1ccc2nn(-c3ccc(Cl)cc3)nc2c1	inactive	
COc1ccc(/C=N/Nc2nc3ccccc3o2)cc1OC	6.31 µM (active)	
O=C(Nc1ccn(Cc2ccccc2)n1)c1cccc(F)c1	2.82 µM (active)	
COCc1cc(C)nc(SCC(=O)Nc2cccc(C)c2)c1C#N	inactive	
CN(Cc1ccccc1)C(=O)c1cc2c(=O)n(C)c3ccccc3c2s1	inactive	
COc1ccccc1OCc1nc2ccccc2s1	3.16 µM (active)	
O=P(O)(O)C(O)c1ccc2ccccc2c1 (stereo not drawn)	inactive	
CCOC(=O)c1ccc(NC(=O)CC2C(=O)N(c3cccc(OC)c3)C(=O)N2C2CCCCC2)cc1 (stereo not drawn)	inactive	

Structure (SMILES)	Potency	activity change, positive = activation
Cc1nonc1C(=O)N/N=C/c1ccc(O)cc1		1.94% [at 1.84 µM] (inactive)
Cn1c(=O)n(C)c2cc(C(=O)Nc3ccc4c(c3)OCO4)ccc21	11.2 µM (active)	
O=C(CSc1oc(-c2ccco2)nc1S(=O)(=O)c1ccccc1)c1ccc(Cl)cc1	inactive	
N#Cc1nc(/C=C/c2ccc(F)cc2)oc1NCc1ccc(F)cc1	inactive	
COc1ccc(-c2cc(C(F)(F)F)nc(SCC(=O)N(C)Cc3ccccc3)n2)cc1OC	inactive	
CCN(CC)c1ccc(/C=N/Nc2nc(C)cc(C)n2)c(O)c1	inactive	
Cc1ccc(NC(=O)CNCc2ccccn2)cc1S(=O)(=O)N(C)C	inactive	
O=C(COc1ccc2oc3c(c2c1)CCCC3)Nc1ccccn1	20 µM (active)	
CCC(C)[C@@H](N)C(=O)O (stereo partly drawn)	inactive	
COc1ccc(/C=N\NC(=O)c2sc(N)nc2C)cc1OC	inactive	
COc1ccc(/C=C(\C#N)C(=O)ONC2=NCCCCC2)cc1	inactive	
Cc1cccc(NC(=O)c2cc(N3C(=O)CCC3=O)ccc2Cl)n1	inactive	
COc1ccccc1-c1noc(CSc2nnc(-c3ccccc3)n2-c2ccc(C)c(C)c2)n1	inactive	
COc1cc(OC)c(NC(=O)c2c3c(nn2C)-c2ccccc2SC3)cc1Cl	inactive	
CCS(=O)(=O)n1nc(-c2ccccc2)nc1SCc1ccccc1	22.4 µM (active)	
COc1cc(NC(=O)CN(C)S(=O)(=O)c2ccc3nc(C)sc3c2)cc(OC)c1	inactive	
COC(=O)CC1Oc2ccccc2-n2cc(-c3ccccc3)nc21 (stereo not drawn)	inactive	
O=c1c2cccnc2n(Cc2cccc(F)c2)c(=O)n1Cc1ccccc1Cl	inactive	
Cc1cccc(N2CCN(C(=O)c3ccc4c(c3)CCN4S(=O)(=O)c3ccccc3)CC2)c1C	inactive	
O=C(COc1ccc(Cl)cc1)Nc1ccc(-c2nc3cc(Cl)ccc3o2)c(O)c1	inactive	
COc1ccc(/C=C/C(=O)Nc2cccnc2)cc1OC	inactive	
Cc1c(Cl)cnc(NC(=O)COC(=O)c2ccc(S(=O)(=O)NCc3ccco3)cc2)c1Cl	inactive	
O=C(Nc1nc2ccc(S(=O)(=O)N3CCCC3)cc2s1)C1CCCO1 (stereo not drawn)	inactive	
Cc1ccc(C(=O)CSc2nc3ccccc3c(=O)n2N)o1	15.8 µM (active)	
Cc1ccc(-n2c(C)cc(C(=O)CN3C(=O)C(=O)N(C4CCCC4)C3=O)c2C)cc1	inactive	
COc1ccc(C2=CC(c3ccccc3Cl)n3nc(-c4ccc(Cl)cc4)nc3N2)cc1 (stereo not drawn)	inactive	

Structure (SMILES)	Potency	activity change, positive = activation
Cc1nn(CC(=O)N2CCN(c3cccc(C(F)(F)F)c3)CC2)c(=O)c2cc3sccc3n12	inactive	
Cc1ccc(C(=O)Cn2cccn2)cc1	inactive	
Cc1cccc(C(CC(=O)NCC2(c3ccccc3)CCCC2)c2ccccc2)c1O (stereo not drawn)	inactive	
NC(=O)Cc1nc2scc(-c3ccc(Cl)cc3)c2c(=O)[nH]1	inactive	
CCC1CCCCN1C(=O)Cn1c(=O)n(CCCCCC(=O)NCc2ccccc2)c(=O)c2sccc21 (stereo not drawn)	inactive	
CCOC(=O)c1ccc(NC(=O)CC2C(=O)N(c3ccccc3)C(=O)N2Cc2cccs2)cc1 (stereo not drawn)	inactive	
Cc1cc(C)c2oc(C(=O)Nc3ccc(S(=O)(=O)N4CCCCCC4)cc3)cc(=O)c2c1	inactive	
Cc1cccc(NC(=O)c2cc3c(C)nn(-c4ccccc4)c3s2)c1	inactive	
COc1cc(/C=C/CO)cc(OC)c1O[C@@H]1O[C@H](CO)[C@@H](O)[C@H](O)[C@H]1O	inactive	
COc1ccc(S(=O)(=O)NCCc2cc3ccc(C)c(C)c3[nH]c2=O)cc1	inactive	
COc1ccc(N2CCN(C(=O)c3cn(C)c4ccc(S(=O)(=O)N5CCOCC5)cc4c3=O)CC2)cc1	inactive	
Cc1nnc(NCc2ccccc2)c2c1nnn2Cc1ccc(F)cc1	inactive	
CCCOc1ccc(C(=O)NCCc2ccccc2)cc1	14.1 µM (active)	
Cc1cccc(C)c1OC(=O)CSc1nnc(-c2ccccc2)o1	inactive	
CCc1ccccc1N1CC(c2nc3ccccc3n2CCCCOc2ccccc2)CC1=O (stereo not drawn)	inactive	
COc1cccc(C(=O)Nc2ccc3oc(-c4ccc5ccccc5c4)nc3c2)c1	inactive	
CC1CCN(c2nc3ccc(C(=O)N4CCN(c5ccccc5)CC4)cc3s2)CC1	inactive	
CSc1ncccc1C(=O)Nc1nc2ccc(F)cc2s1	inactive	
N/C(=N\OC(=O)c1cc(-c2ccccc2)nc2ccccc12)c1ccncc1	inactive	
O=c1c(O)c(Br)ccc2c(Br)c(O)c(O)c(O)c12	inactive	
CCOc1c(CNCc2ccc(C(=O)O)cc2)cccc1OC	inactive	
CN(Cc1ccccc1)C(=O)c1cn(C)c2ccc(S(=O)(=O)N3CCCCC3)cc2c1=O	inactive	
Cc1ccc(NN=C2C(=O)OC(C)(C)OC2=O)c(C)c1	inactive	
Cc1c(-c2ccccc2)n[nH]c1C(=O)N=Nc1c(O)[nH]c2ccccc12	20 µM (active)	
Cc1ccc(C)c(N2CCN(C(=O)CCc3c(C)nc4c(c3C)c(=O)n(C)c(=O)n4C)CC2)c1	inactive	
